Laboratory results: PubChem BioAssay AID1159580 (chemical genetic matrix, 2015)
“And” between values parts separate entries of the source, which are not always exact repeats. Identical values can stand only once. The campaign covered roughly 5,500 compounds. About 2,000 (36%) were called active. Roughly 18% stayed inconclusive and do not appear here. Cut-off read from the data, not from the text of the source: active = normalized growth mostly below about 0.91 (no sharp cut-off); inconclusive = no clear call, values can overlap the other calls; inactive = mostly above about 0.92. Some of the results follow.

Assay: chemical genetic growth profiling, strain panel (AID 1159580);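 note: tested at 20 µM; growth read once vehicle control cultures reached saturation at 30 °C; 1 = growth at the plate median or of vehicle wells; lower values mean less growth of the strain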
Conditions: S. cerevisiae deletion strains, growth OD

Measured: normalized growth

NC(=O)c1ncn([C@@H]2O[C@H](CO)[C@@H](O)[C@H]2O)n1
inactive: locus YAL013W, strain DEP1, stronger effect = lower value 1 | locus YAL021C, strain ccr4, stronger effect = lower value 1.02 | locus YAL026C, strain drs2, stronger effect = lower value 0.995 | locus YAL030W, strain snc1, stronger effect = lower value 0.998 | locus YBL061C, strain skt5, stronger effect = lower value 0.975 | locus YBR009C, strain hhf1, stronger effect = lower value 0.992 | locus YBR021W, strain FUR4, stronger effect = lower value 0.965 | locus YBR023C, strain chs3, stronger effect = lower value 0.981 | locus YBR171W, strain sec66, stronger effect = lower value 0.993 | locus YBR229C, strain ROT2, stronger effect = lower value 0.993 | locus YBR231C, strain swc5, stronger effect = lower value 0.997 | locus YBR279W, strain paf1, stronger effect = lower value 0.978 | locus YCL011C, strain gbp2, stronger effect = lower value 0.981 | locus YCL016C, strain dcc1, stronger effect = lower value 0.979 | locus YCL029C, strain bik1, stronger effect = lower value 0.981 | locus YCL061C, strain MRC1, stronger effect = lower value 0.983 | locus YCL069W, strain vba3, stronger effect = lower value 0.996 | locus YCR088W, strain abp1, stronger effect = lower value 0.994 | locus YDL005C, strain med2, stronger effect = lower value 0.982 | locus YDL035C, strain GPR1, stronger effect = lower value 1.02 | locus YDL040C, strain nat1, stronger effect = lower value 0.978 | locus YDL074C, strain BRE1, stronger effect = lower value 1.04 | locus YDL101C, strain DUN1, stronger effect = lower value 0.998 | locus YDL134C, strain PPH21, stronger effect = lower value 1 | locus YDL185W, strain tfp1, stronger effect = lower value 0.978 | locus YDL192W, strain arf1, stronger effect = lower value 0.98 | locus YDR001C, strain nth1, stronger effect = lower value 0.996 | locus YDR069C, strain doa4, stronger effect = lower value 0.989 | locus YDR101C, strain arx1, stronger effect = lower value 0.993 | locus YDR137W, strain rgp1, stronger effect = lower value 0.97 | locus YDR150W, strain NUM1, stronger effect = lower value 0.988 | locus YDR159W, strain sac3, stronger effect = lower value 0.978 | locus YDR162C, strain NBP2, stronger effect = lower value 0.968 | locus YDR195W, strain ref2 0.979 | locus YDR297W, strain sur2, stronger effect = lower value 0.99 | locus YDR318W, strain mcm21, stronger effect = lower value 0.995 | locus YDR334W, strain swr1, stronger effect = lower value 0.99 | locus YDR335W, strain msn5, stronger effect = lower value 0.991 | locus YDR388W, stronger effect = lower value 0.995 | locus YDR392W, strain spt3, stronger effect = lower value 0.995 | locus YDR502C, strain sam2, stronger effect = lower value 0.992 | locus YEL003W, strain gim4, stronger effect = lower value 0.999 | locus YEL037C, strain rad23, stronger effect = lower value 0.993 | locus YEL061C, strain CIN8 (second series), stronger effect = lower value 0.994 | locus YEL061C, strain CIN8, stronger effect = lower value 0.999 | locus YER015W, strain faa2, stronger effect = lower value 0.988 | locus YER016W, strain bim1, stronger effect = lower value 0.988 | locus YER110C, stronger effect = lower value 0.989 | locus YER111C, strain swi4, stronger effect = lower value 0.996 | locus YER155C, strain BEM2 (second series), stronger effect = lower value 0.989 | locus YER155C, strain BEM2, stronger effect = lower value 0.995 | locus YER167W, strain BCK2, stronger effect = lower value 1.01 | locus YFR010W, strain ubp6, stronger effect = lower value 0.999 | locus YGL078C, strain dbp3, stronger effect = lower value 0.985 | locus YGL086W, strain mad1, stronger effect = lower value 0.997 | locus YGL167C, strain pmr1, stronger effect = lower value 0.983 | locus YGL173C, strain kem1, stronger effect = lower value 0.974 | locus YGL227W, strain vid30, stronger effect = lower value 0.986 | locus YGL240W, strain doc1, stronger effect = lower value 0.984 | locus YGL248W, strain PDE1, stronger effect = lower value 0.996 | locus YGL253W, strain hxk2, stronger effect = lower value 0.982 | locus YGR078C, strain PAC10, stronger effect = lower value 1.02 | locus YGR135W, strain pre9, stronger effect = lower value 0.979 | locus YGR229C, strain SMI1, stronger effect = lower value 1.01 | locus YGR252W, strain gcn5, stronger effect = lower value 0.993 | locus YHR013C, strain ard1, stronger effect = lower value 0.953 | locus YHR027C, strain rpn1, stronger effect = lower value 0.974 | locus YHR030C, strain SLT2, stronger effect = lower value 0.999 and 0.988 | locus YHR079C, strain IRE1 (second series), stronger effect = lower value 1 | locus YHR079C, strain IRE1, stronger effect = lower value 0.98 | locus YHR094C, strain hxt1, stronger effect = lower value 0.981 | locus YHR129C, strain ARP1, stronger effect = lower value 1.01 | locus YHR142W, strain chs7, stronger effect = lower value 0.999 | locus YHR200W, strain rpn10, stronger effect = lower value 0.993 | locus YIL066C, strain RNR3, stronger effect = lower value 0.995 | locus YIL073C, strain SPO22, stronger effect = lower value 0.946 | locus YIL125W, strain kgd1, stronger effect = lower value 0.997 | locus YIR030C, strain dcg1, stronger effect = lower value 0.99 | locus YJL092W, strain hpr5, stronger effect = lower value 0.992 | locus YJL095W, strain BCK1 (second series), stronger effect = lower value 0.987 | locus YJL095W, strain BCK1, stronger effect = lower value 1.02 and 0.977 | locus YJL115W, strain asf1, stronger effect = lower value 0.994 | locus YJL129C, strain trk1, stronger effect = lower value 0.995 | locus YJL134W, strain LCB3, stronger effect = lower value 1 | locus YJL154C, strain vps35, stronger effect = lower value 1.01 | locus YJL164C, strain tpk1, stronger effect = lower value 0.978 | locus YJL166W, strain qcr8, stronger effect = lower value 0.988 | locus YJL168C, strain set2, stronger effect = lower value 1 | locus YJL187C, strain SWE1 (second series), stronger effect = lower value 0.983 | locus YJL187C, strain SWE1, stronger effect = lower value 0.986 | locus YJR043C, strain POL32, stronger effect = lower value 0.977 | locus YJR066W, strain TOR1, stronger effect = lower value 0.959
